The text below walks through data of PubChem BioAssay (EPA / NIEHS).

Activity calls are given as the source filed them. How the source made its calls: active means hit-call score of the fitted dose curve at least 0.9, where 1 is the maximum; inactive means score below 0.9.

The term AC50 denotes the concentration at which the activity in the assay is half-maximal.

Holding throughout (conditions): mRNA level, 48 h; actives raise or lower the signal
Read-out in assay [1]: Glutathione S-transferase M3 (GSTM3), GSTM3 (gene 2947)
Put plainly: LTEA_HepaRG_GSTM3: Life Technologies and Expression Analysis (LTEA) Assay for Glutathione S-transferase M3 (GSTM3) using HepaRG (AID 2283501). In short, it runs like this:
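HepaRG, plated 48 h, then serum-free induction medium; test chemical 48 h, duplicate; 100 uM top, half-log x8, 0.5% DMSO. Read-out: GSTM3 mRNA (TaqMan qRT-PCR, Fluidigm array). Bidirectional fit vs DMSO.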

Read-out in assay [2]: Heat shock 70 kDa protein 1 (HSPA1A), gene 3303
Put plainly: LTEA_HepaRG_HSPA1A: Life Technologies and Expression Analysis (LTEA) Assay for Heat shock 70 kDa protein 1 (HSPA1A) using HepaRG (AID 2283502). In short, it runs like this: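 Readout is HSPA1A transcript level by microfluidic qRT-PCR, normalized to three housekeeping genes and analysed for gain or loss of signal relative to 0.5% DMSO. Human HepaRG cultures received test chemicals for 48 h at up to 100 uM.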

Read-out in assay [3]: Hypoxia-inducible factor 1-alpha (Homo sapiens) (UniProt Q16665)
Kind of assay: LTEA_HepaRG_HIF1A: Life Technologies and Expression Analysis (LTEA) Assay for Hypoxia-inducible factor 1 (HIF1A) Trancription factor using HepaRG (AID 2283503). In short, it runs like this:
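Differentiated HepaRG cells in serum-free induction medium exposed 48 h, in duplicate, to 8-point half-log series from 100 uM in 0.5% DMSO. HIF1A mRNA measured by TaqMan qRT-PCR, normalized to ACTB/GAPDH/POLR2A, fitted bidirectionally versus DMSO.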

Read-out in assay [4]: 3-Hydroxy-3-Methylglutaryl-CoA Synthase 2 (HMGCS2), HMGCS2 (gene 3158)
Kind of assay: LTEA_HepaRG_HMGCS2: Life Technologies and Expression Analysis (LTEA) Assay for 3-Hydroxy-3-Methylglutaryl-CoA Synthase 2 (HMGCS2) using HepaRG (AID 2283504). In short, it runs like this: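 HepaRG, plated 48 h then switched to serum-free induction media; cmpd 8-pt, max 100 uM, 1/2-log, 0.5% DMSO, n=2, 48 h. HMGCS2 mRNA by Fluidigm TaqMan qRT-PCR, ACTB/GAPDH/POLR2A norm; bidirectional fit vs DMSO.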

Read-out in assay [5]: HGF (gene 3082)
Put plainly: LTEA_HepaRG_HGF: Life Technologies and Expression Analysis (LTEA) Assay for Hepatocyte Growth Facto (HGF) using HepaRG (AID 2283505). In short, it runs like this: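 Read-out is HGF transcript level by qRT-PCR, normalized to three housekeeping genes, fitted bidirectionally against 0.5% DMSO vehicle. Human HepaRG cells received test chemicals for 48 h at up to 100 uM.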

Read-out in assay [6]: Insulin Like Growth Factor 1 (IGF1), IGF1 (gene 3479)
Kind of assay: LTEA_HepaRG_IGF1: Life Technologies and Expression Analysis (LTEA) Assay for Insulin Like Growth Factor 1 (IGF1) using HepaRG (AID 2283506). In short, it runs like this: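 HepaRG, plated 48 h, then switched to serum-free induction media; test chemical 8-pt half-log from 100 uM (0.5% DMSO), duplicate, 48 h. Lysis in RLT, TaqMan qRT-PCR, norm. ACTB/GAPDH/POLR2A. Bidirectional fit vs DMSO.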

Read-out in assay [7]: Insulin-like growth factor-binding protein 1 (IGFBP1), IGFBP1 (gene 3484)
Put plainly: LTEA_HepaRG_IGFBP1: Life Technologies and Expression Analysis (LTEA) Assay for Insulin-like growth factor-binding protein 1 (IGFBP1) using HepaRG (AID 2283508). In short, it runs like this: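 Thawed HepaRG cells are plated for 48 h, switched to serum-free induction medium, then dosed in duplicate for another 48 h (100 uM top, half-log steps). Lysates in RLT go to qRT-PCR, and gain or loss of signal is fitted relative to vehicle.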

Read-out in assay [8]: Interleukin 6 (IL6), IL6 (gene 3569)
Kind of assay: LTEA_HepaRG_IL6: Life Technologies and Expression Analysis (LTEA) Assay for Interleukin 6 (IL6) using HepaRG (AID 2283509). In short, it runs like this: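 Differentiated human HepaRG cells, plated 48 h then switched to serum-free induction medium, were exposed in duplicate for 48 h to eight half-log concentrations up to 100 uM in 0.5% DMSO. IL6 mRNA measured by qRT-PCR, normalized to ACTB/GAPDH/POLR2A.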

Read-out in assay [9]: Potassium channel subfamily K member 1 (KCNK1), KCNK1 (gene 3775)
Put plainly: LTEA_HepaRG_KCNK1: Life Technologies and Expression Analysis (LTEA) Assay for Potassium channel subfamily K member 1 (KCNK1) using HepaRG (AID 2283511). In short, it runs like this: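 Differentiated human HepaRG cells in serum-free induction medium were exposed in duplicate for 48 h to 8 half-log concentrations up to 100 uM in 0.5% DMSO. KCNK1 mRNA was measured by TaqMan qRT-PCR, normalized to ACTB, GAPDH and POLR2A, and fitted bidirectionally versus DMSO.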

Read-out in assay [10]: Keratin 19 (KRT19), KRT19 (gene 3880)
Put plainly: LTEA_HepaRG_KRT19: Life Technologies and Expression Analysis (LTEA) Assay for Keratin 19 (KRT19) using HepaRG (AID 2283512). In short, it runs like this:
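KRT19 transcript levels, measured by Fluidigm qRT-PCR against three housekeeping genes, are fitted for gain or loss of signal relative to DMSO. Human HepaRG cells receive test chemicals (top 100 uM, half-log steps, 0.5% DMSO) for 48 hours.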

Read-out in assay [11]: JUN Transcription Factor, JUN (gene 3725)
Kind of assay: LTEA_HepaRG_JUN: Life Technologies and Expression Analysis (LTEA) Assay for JUN Transcription Factor using HepaRG (AID 2283513). In short, it runs like this: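 Cells plated 48 h, medium switched to serum-free induction medium, then dosed 48 h (100 uM top, half-log dilutions, 0.5% DMSO). RNA isolated; JUN measured by qRT-PCR against three housekeeping genes; gain or loss fitted relative to DMSO.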

Read-out in assay [12]: Lipoprotein lipase (LPL), LPL (gene 4023)
Kind of assay: LTEA_HepaRG_LPL: Life Technologies and Expression Analysis (LTEA) Assay for Lipoprotein lipase (LPL) using HepaRG (AID 2283515). In short, it runs like this:
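Differentiated human HepaRG cells in serum-free induction medium were exposed in duplicate for 48 h to eight half-log concentrations (top 100 uM) in 0.5% DMSO. LPL mRNA was quantified by TaqMan qRT-PCR, normalized to ACTB, GAPDH and POLR2A.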

Read-out in assay [13]: MicroRNA 122 (MIR122), gene 406906
Kind of assay: LTEA_HepaRG_MIR122: Life Technologies and Expression Analysis (LTEA) Assay for MicroRNA 122 (MIR122) using HepaRG (AID 2283516). Further: the transcript read is the microRNA miR-122. In short, it runs like this: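 HepaRG plated 48 h, switched to serum-free induction medium, then treated in duplicate for 48 h (100 uM top, half-log steps, 0.5% DMSO vehicle). RNA isolated, qRT-PCR performed, concentration-response fitted both directions relative to DMSO.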

Read-out in assay [14]: matrix metalloproteinase-10 (MMP10), MMP10 (gene 4319)
Put plainly: LTEA_HepaRG_MMP10: Life Technologies and Expression Analysis (LTEA) Assay for matrix metalloproteinase-10 (MMP10) using HepaRG (AID 2283517). In short, it runs like this: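 HepaRG, collagen I, ~100,000 cells/well; serum-free induction medium; 48 h exposure, duplicate, 8-pt half-log to 100 uM, 0.5% DMSO. Readout: TaqMan qRT-PCR, normalized to ACTB/GAPDH/POLR2A; bidirectional fit vs DMSO.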

Read-out in assay [15]: MYC, MYC (gene 4609)
Kind of assay: LTEA_HepaRG_MYC: Life Technologies and Expression Analysis (LTEA) Assay for MYC using HepaRG (AID 2283518). In short, it runs like this: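 HepaRG, ~100,000 cells/well, collagen I; 48 h plating; serum-free induction medium; 48 h dosing, duplicate, 100 uM top, half-log, 0.5% DMSO; total RNA → qRT-PCR MYC; gain/loss fit vs DMSO.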

Read-out in assay [16]: Paternally Expressed 10 (PEG10), PEG10 (gene 23089)
Put plainly: LTEA_HepaRG_PEG10: Life Technologies and Expression Analysis (LTEA) Assay for Paternally Expressed 10 (PEG10) using HepaRG (AID 2283520). In short, it runs like this:
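HepaRG, 48 h post-plating → serum-free induction medium → 48 h chemical exposure (duplicate, 8-pt, max 100 uM, half-log, 0.5% DMSO) → lysis in RLT → TaqMan qRT-PCR for PEG10, ACTB/GAPDH/POLR2A normalisation.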

Read-out in assay [17]: Interleukin 6 Receptor (IL6R), IL6R (gene 3570)
Kind of assay: LTEA_HepaRG_IL6R: Life Technologies and Expression Analysis (LTEA) Assay for Interleukin 6 Receptor (IL6R) using HepaRG (AID 2283510).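 On AC50: TaqMan qRT-PCR signal normalized to ACTB GAPDH and POLR2A housekeeping genes.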 In short, it runs like this: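 Readout is IL6R transcript level by TaqMan qRT-PCR, normalized to three housekeeping genes and fitted bidirectionally against 0.5% DMSO controls. Human HepaRG cells received chemicals for 48 h in serum-free induction medium, highest concentration 100 uM.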

Read-out in assay [18]: Lipase C (LIPC), LIPC (gene 3990)
Put plainly: LTEA_HepaRG_LIPC: Life Technologies and Expression Analysis (LTEA) Assay for Lipase C (LIPC) using HepaRG (AID 2283514). In short, it runs like this:
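Differentiated human HepaRG cells in serum-free induction medium were exposed in duplicate for 48 h to eight concentrations (top 100 uM, half-log steps, 0.5% DMSO). LIPC mRNA was quantified by TaqMan qRT-PCR, normalized to ACTB, GAPDH and POLR2A, with bidirectional fitting versus DMSO.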

Read-out in assay [19]: matrix metalloproteinase-3 (MMP3), MMP3 (gene 4314)
Put plainly: LTEA_HepaRG_MMP3: Life Technologies and Expression Analysis (LTEA) Assay for matrix metalloproteinase-3 (MMP3) using HepaRG (AID 2283519). In short, it runs like this:
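Differentiated human HepaRG cells, plated 48 h on collagen I, were exposed in duplicate for 48 h in serum-free induction medium to eight half-log concentrations up to 100 uM in 0.5% DMSO. MMP3 mRNA was quantified by TaqMan qRT-PCR, normalised to ACTB, GAPDH and POLR2A.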

Chain of Hypoxia-inducible factor 1-alpha (Homo sapiens) (Q16665 whole entry, looked up): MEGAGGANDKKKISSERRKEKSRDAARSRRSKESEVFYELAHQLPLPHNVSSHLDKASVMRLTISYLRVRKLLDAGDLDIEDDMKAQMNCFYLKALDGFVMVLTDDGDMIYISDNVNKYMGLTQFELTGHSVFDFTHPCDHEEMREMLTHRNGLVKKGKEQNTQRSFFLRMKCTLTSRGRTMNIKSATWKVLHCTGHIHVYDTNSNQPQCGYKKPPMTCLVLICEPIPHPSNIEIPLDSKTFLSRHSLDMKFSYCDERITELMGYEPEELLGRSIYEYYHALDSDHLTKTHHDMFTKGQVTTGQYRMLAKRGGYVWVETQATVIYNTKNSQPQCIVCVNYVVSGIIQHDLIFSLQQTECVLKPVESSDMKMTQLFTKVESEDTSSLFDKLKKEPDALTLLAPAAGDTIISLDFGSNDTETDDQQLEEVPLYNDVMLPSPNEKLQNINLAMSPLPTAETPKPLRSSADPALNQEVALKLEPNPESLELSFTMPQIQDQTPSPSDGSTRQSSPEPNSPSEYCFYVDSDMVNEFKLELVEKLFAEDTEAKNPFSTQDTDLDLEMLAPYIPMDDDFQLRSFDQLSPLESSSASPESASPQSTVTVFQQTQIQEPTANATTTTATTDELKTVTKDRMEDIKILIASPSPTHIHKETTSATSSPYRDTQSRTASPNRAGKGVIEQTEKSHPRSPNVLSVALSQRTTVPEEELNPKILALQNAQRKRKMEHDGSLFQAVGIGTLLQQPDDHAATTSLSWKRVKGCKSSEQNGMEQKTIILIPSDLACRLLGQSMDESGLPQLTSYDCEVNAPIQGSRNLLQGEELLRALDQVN

Consider `C[C@]12C=CC3=C4CCC(=O)C=C4CC[C@H]3[C@@H]1CC[C@@H]2O`, for which the molecule was classed as inactive in assay [1], in assay [2], in assay [3], in [4], in assay [5] and in [7]. The result in assay [9], in assay [10], in assay [11], in [12], in [14] and in assay [15] was inactive. Also, the AC50 is 55.6 µM (active) in assay [6], 9.92 µM (active) in assay [8], 69.6 µM (active) in [13] and 0.805 µM (active) in [16].

As for `O=C(O)C1C2CCC(O2)C1C(=O)O` (configuration not stated), the molecule was called inactive in assay [1], in assay [2], in assay [5], in assay [9], in [12] and in assay [15]. Moreover, the AC50 in assay [4] was 72.6 µM (active); in [6] it was 73.6 µM (active); in [7], 93.3 µM (active); in [17], 26.4 µM (active); in assay [10] it was 50 µM (active); in assay [11], 24.7 µM (active). Moreover, the AC50 in [18] was 82.6 µM (active); in [13], 74.4 µM (active); in assay [19], 27.7 µM (active); in [16], 85.7 µM (active).

As for `[As]#[In]`, the molecule was classed as inactive in [1], in [2], in assay [3], in [4], in assay [5] and in [6]. Besides, the call in assay [7], in assay [17], in assay [9], in [10], in [11] and in [18] was inactive. Further, the outcome in [12], in [13], in [14], in [15], in assay [19] and in [16] was inactive.

Consider `CCNS(=O)(=O)C(F)(F)C(F)(F)C(F)(F)C(F)(F)C(F)(F)C(F)(F)C(F)(F)C(F)(F)F`, for which the molecule was classed as inactive in [1], in assay [3], in assay [4], in assay [5], in assay [7] and in [8]. For the same molecule, the result in [9], in [11], in [18], in assay [12], in assay [14] and in assay [15] was inactive. In addition, the molecule was called inactive in [19]. Besides, the AC50 was 48.2 µM (active) in assay [6], 48.2 µM (active) in assay [10], 48.2 µM (active) in [13] and 15.5 µM (active) in assay [16].
